Assay outcomes from PubChem.
This is a sample that favours compounds with a hit; in the whole collection about 1.6% have one here.
Sa RN4220 lethal: kills Staphylococcus aureus RN4220 | S. aureus RN4220 growth, OD600, 16 h | inhibition, % (test concentration not listed) | 330,000 compounds, 0.33% hits | AID 1259311; in the data active means inhibition above about 85%;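 further: plate controls were untreated cells for no effect and reference antibiotic for full effect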
CCHF vOTU inh-1: blocks the CCHF virus ovarian tumor domain protease; inhibition, % at 11.5 µM; CCHFV vOTU protease, Pep-AMC fluorescence; 370,000 compounds, 0.55% hits; further: 0% = vehicle wells with enzyme and 100% = no enzyme wells
PfHsp40 rescue: compounds rescuing yeast from Plasmodium falciparum HSP40 toxicity; S. cerevisiae expressing PfHsp40, growth rescue, ATP luminescence; growth rescue, % at 12.5 µM; 340,000 compounds, 0.68% hits; AID 504582; in the data active means growth rescue above about 28%, passing the limit was not always enough;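 further: yeast W303a lacking pdr1 and pdr3 grown in galactose medium; growth measured after three days at 30 °C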
Sa ugtP lethal: growth inhibition of S. aureus ugtP deletion strain; S. aureus RN4220 ugtP deletion, OD600 growth, 16 h; growth inhibition, % (no concentration beside the values); 330,000 compounds, 0.54% hits; AID 1259309; in the data active means growth inhibition above about 68%;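 further: plate controls were untreated wells for no effect and antibiotic for full effect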
BJeLR lethal: kills HRASV12-expressing BJeLR cells; BJeLR (HRASV12) viability, CellTiter-Glo ATP luminescence, 48 h; inhibition, % (concentration not given with the values); 300,000 compounds, 0.17% hits; AID 1554; in the data active means inhibition above about 50%
CCHF vOTU inh-2: confirmation of CCHF virus vOTU protease inhibitors. 1,900 compounds, 17% hits. Recombinant CCHFV vOTU, Pep-AMC fluorescence. shares compounds with CCHF vOTU inh-1. inhibition, % at 11.5 µM. AID 686976
The depositor's hits bear a star; x = no result given. Unless noted, no stated cut-off is given here; in the data, active means inhibition above about 30%; inactive means the rest.

SMILES	Sa RN4220 lethal	CCHF vOTU inh-1	PfHsp40 rescue	Sa ugtP lethal	BJeLR lethal	CCHF vOTU inh-2
COc1ccc(C)cc1NC(=O)C(c1ccccc1)N1CCN(CC(=O)N2CCOCC2)CC1 (stereo not drawn)	3	-6	1	4	x	x
COc1cc(C(=O)Nc2cc3c4c(c2)CC(=O)N4CCC3)cc(OC)c1OC	4	34*	2	6	11	-10
CCCN(C(=O)Cc1nc(N)n[nH]1)C1(C(=O)Nc2ccccc2C)CCCCC1	4	-4	0	-3	12	x
CCCCCCCCN1C(=O)[C@@H](CC(=O)NCCCOC)C[C@@]2(C(=O)OC)C1=C[C@H](C(C)(C)C)O[C@@H]2C	x	36*	x	x	x	12
CN(C)c1ccc(C=NNC(=O)c2cccc(C(=O)NN=Cc3ccc(N(C)C)cc3)n2)cc1	0	x	x	4	x	x
Cc1ccc(C(=O)NN=Cc2ccc(-c3cccc(Cl)c3)o2)cn1	-1	x	x	-9	x	x
Cc1cc(NS(=O)(=O)c2ccc(NC(=O)NC3CCCCC3)cc2)no1	2	5	1	7	5	x
CC(NC(=O)c1nc[nH]c1C(=O)N1CCN(C(=O)OC(C)(C)C)CC1)c1ccccc1 (stereo not drawn)	4	x	x	-2	x	x
CC(=O)c1ccc(NC(=O)c2ccc3nc(-c4ccco4)c(-c4ccco4)nc3c2)cc1	22	x	0	-12	-5	x
CCOC(=O)C1CCN(C(=O)c2cccc(Cl)c2)CC1	2	4	0	1	-2	x
CC1=C(C)C(=NOS(=O)(=O)c2ccc(C)cc2)C=CC1=O	25	x	x	64	x	x
CN(C)c1ccc(/C=C/C(=O)c2ccc(O)cc2)cc1	x	35*	2	x	x	-5
O=c1[nH]n2c(=O)c3c([nH]c2c1N=Nc1cccc(C(F)(F)F)c1)CCCC3	4	44*	0	-20	4	13
COC(=O)[C@]12C[C@H](CC(=O)NCCC(C)C)C(=O)N(Cc3ccc4c(c3)OCO4)C1=C[C@H](C(C)(C)C)O[C@@H]2C	x	32*	x	x	x	-3
CC(=O)NC1=C(N2CC2C)C(=O)C(NC(C)=O)=C(N2CC2C)C1=O (stereo not drawn)	3	16	-1	3	x	x
O=C(Nc1ccc(F)c(Cl)c1)N1CCCC1	2	-10	-1	9	4	x
FC(F)Sc1ccc(NC(=S)NC2CCCCC2)cc1	-2	5	0	-29	-11	x
O=C1C=CC(=O)N1c1ccc(Nc2ccccc2)cc1	1	41*	236*	0	x	-16
O=C(O)c1cccc(NC(=S)N/N=C/c2ccccc2OCc2ccc(Br)cc2)c1	x	30*	0	x	-6	12
O=C(Cc1csc(N2CCOCC2)n1)NN=Cc1ccc(F)cc1	5	x	x	5	x	x
COc1cc([N+](=O)[O-])ccc1NC(=S)Nc1cccc(C(=O)O)c1	4	31*	-1	4	-4	-13
Nc1ccc2c(c1)Cc1cc(N)c(Cl)cc1-2	x	31*	0	x	x	-9
CCOC(=S)NC(=O)c1sc2ccccc2c1Cl	9	34*	3	-9	1	-3
COc1ccc(C=NNC(=O)c2ccc3nc[nH]c3c2)c(OC)c1OC	-1	x	x	0	x	x
COc1cccc(C=NNc2ncnc(Cl)c2N)c1O	26	x	x	29	x	x
SMILES	Sa RN4220 lethal	CCHF vOTU inh-1	PfHsp40 rescue	Sa ugtP lethal	BJeLR lethal	CCHF vOTU inh-2
Cc1ccc(/C=C(\CCC(=O)O)c2nc3ccccc3s2)cc1[N+](=O)[O-]	26	31*	2	8	-11	21
CCCCCCCCN1C(CC(=O)OC)c2cc(F)ccc2S1(=O)=O (stereo not drawn)	5	x	x	11	x	x
CCCCCCCCN1C(CC(=O)O)c2ccc(C(F)(F)F)cc2S1(=O)=O (stereo not drawn)	20	x	x	13	x	x
CC[C@@]12C(=O)N(c3cccc(C)c3)C(=O)N1C(c1ccc(Br)cc1)C1C(=O)N(C(C)(C)C)C(=O)C12 (stereo partly drawn)	3	x	x	-13	x	x
CCOC(=O)c1cc2c(ccn2C)n1Cc1ccccc1C	0	31*	-1	29	-6	43*
CCC(=NO)c1cnnc(SC)n1	3	x	x	10	x	x
O=c1c(C=NCc2cccnc2)c(C(F)(F)F)[nH]n1-c1nc2ccccc2s1	9	30*	0	3	5	-5
CCCCC[C@H](C)N1C[C@H](COCc2ccccc2)Oc2cc(N3CC[C@@H](N(C)C)C3)ccc2S1(=O)=O	x	37*	x	x	x	3
O=C1C=C(c2cccc3c2Oc2ccccc2S3)CC(c2ccc(Cl)cc2)C1 (stereo not drawn)	-5	x	x	3	x	x
O=C(Cc1ccccc1)NN=Cc1ccc(-c2ccc([N+](=O)[O-])cc2)o1	5	x	x	-7	x	x
O=C1C(Nc2ccccc2)=CC(=NS(=O)(=O)c2cccs2)c2ccccc21	79	x	x	74	x	x
CCCNC(=O)c1ccc2c(=O)c(O)c(-c3ccc(C)cc3)[nH]c2c1	x	-10	-1	x	8	x
CCN(Cc1cc(=O)n2ccsc2n1)c1cccc2ccccc12	14	54*	178*	-4	0	-4
CC(=NNS(=O)(=O)c1ccc(C)cc1)c1ccc2c(c1)OCO2	-3	x	x	3	x	x
COc1ccc(NC(=O)Nc2cccc3c2OC(CN(C)S(C)(=O)=O)C(C)CN(C(C)CO)C3=O)cc1 (stereo not drawn)	4	x	x	5	x	x
COc1ccccc1NN=C(C#N)C(=N)N1CCOCC1	2	x	x	4	x	x
Cc1nc2c(=O)n(C)c(=O)nc-2n(C)n1	37	102*	-1	39	36	99*
O=C(O)c1ccc(S(=O)(=O)/N=C2\C=C(Nc3ccccc3F)C(=O)c3ccccc32)cc1	34	122*	1	16	3	103*
Cc1cccc(C(N)=NOC(=O)Cc2ccccc2)c1	2	x	x	-2	x	x
S=C(Nc1ccc(Cl)cc1)c1nc2ccccc2s1	-7	6	-1	-5	10	x
COC(=O)c1ccc(COc2ccc(C=NNC(N)=S)cc2)o1	6	x	x	-19	x	x
O=C(CSc1nnc(-c2ccccc2Br)o1)Nc1nncs1	7	30*	-1	7	x	-22
O=C(C=CNc1ccc(F)cc1)c1cccs1	4	x	x	-6	x	x
CN1c2ccccc2C(C)(C)C12C=Nc1c(cc(N3CCOCC3)c3ccccc13)O2 (stereo not drawn)	x	102*	-2	x	13	-16
O=C(NCc1cccnc1)C1CC=CC2CCN(Cc3ccc(Cl)c(Cl)c3)C(=O)C21 (stereo not drawn)	6	x	x	-10	x	x
O=C(O)CN1C(=O)/C(=C\c2cc(Br)ccc2OCc2ccc(F)cc2)SC1=S	5	31*	21	8	2	25
O=C(NCCCO)c1ccc2nc(-c3ccco3)c(-c3ccco3)nc2c1	11	40*	0	-3	x	55*
